The source of these data is PubChem BioAssay (Tox21).

Experiment [1] can be described thus: qHTS assay to identify small molecule agonists of the vitamin D receptor (VDR) signaling pathway - cell viability counter screen (AID 743224). Further: nearly all actives have a fitted effect of over 50% in size. Further: potency means the concentration at half of the fitted maximal effect. Put shortly:
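VDR-bla cell line, quantitative HTS format; 16 h compound incubation (37C, 5% CO2); ATP-based CellTiter-Glo luminescence measured in the reporter assay wells.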

Experiment [2] in a line: qHTS assay to identify small molecule antagonists of the vitamin D receptor (VDR) signaling pathway - cell viability counter screen (AID 743225). Further: nearly all actives have a fitted effect of over 50% in size. Further: potency means the concentration at half of the fitted maximal effect. Put shortly:
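Luminescent cell viability (CellTiter-Glo) in VDR-bla HEK 293T cells after 16 h compound exposure at 37C in the presence of 3 nM final 1-alpha,25-dihydroxy vitamin D3.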
(In general: In qHTS, concentration-response curves come from the screen itself.)

Experiment [3] can be described thus: qHTS assay to identify small molecule agonists of the NFkB signaling pathway - cell viability counter screen (AID 1159515; calls by dose curve; further: nearly all actives have a fitted effect of over 55% in size; further: potency means the concentration at half of the fitted maximal effect). Put shortly: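 Viability in NFkB-bla ME-180 cells was measured by CellTiter-Glo luminescence, 30 min room temperature, in wells already treated 5 hr with compounds and read for reporter FRET.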
Experiment [4] in a line: qHTS assay to identify small molecule antagonists of the retinoid-related orphan receptor gamma (ROR-gamma) signaling pathway - cell viability counter screen (AID 1159520). Further: nearly all actives have a fitted effect of over 50% in size. Further: potency means the concentration at half of the fitted maximal effect. Put shortly: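 Tet-on ROR gamma CHO cells were given compounds for 2 hr, then doxycycline hyclate at 1 uM final, and incubated 16 hr at 37 C. Viability was measured as ATP content by CellTiter-Glo luminescence.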

Experiment [5] deals with Nuclear receptor ROR-gamma (Homo sapiens) (UniProt P51449). Description: qHTS assay to identify small molecule antagonists of the retinoid-related orphan receptor gamma (ROR-gamma) signaling pathway (AID 1159521; further: nearly all actives have a fitted effect of over 50% in size; further: potency means the concentration at half of the fitted maximal effect). In short, it runs like this: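 CHO cells expressing RORγ under a TET-on promoter, luciferase under RORE control. Dox 1 uM final, 16 h; compounds added 2 h prior. Luminescence decrease measured.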

Experiment [6] is described as follows: qHTS assay to identify small molecule agonists of the AP-1 signaling pathway - cell viability counter screen (AID 1159525; calls by dose curve; further: nearly all actives have a fitted effect of over 55% in size; further: potency means the concentration at half of the fitted maximal effect). Put shortly:
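AP-1-bla ME-180 cells in Opti-MEM with 0.5% dialyzed FBS, compound exposure 5 h at 37 C in 15-point titration. Viability read in the same wells as ATP content by CellTiter-Glo luminescence, normalised to tetra-n-octylammonium bromide and DMSO controls.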

Experiment [7] can be described thus: qHTS assay to identify small molecule agonists of the RXR signaling pathway - cell viability counter screen (AID 1159529). Further: nearly all actives have a fitted effect of over 50% in size. Further: potency means the concentration at half of the fitted maximal effect. In short, it runs like this: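 Same-well viability check after the LiveBLAzer FRET read: CellTiter-Glo added, luminescence measured after 30 min at room temperature. Reporter HEK 293T cells had been treated with compounds for 16 hr following a 5 hr preincubation.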

The nature of experiment [8]: qHTS assay to identify small molecule antagonists of the retinoic acid receptor (RAR) signaling pathway (AID 1159552). Put shortly:
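Readout: luciferase luminescence, 30 min post-reagent at RT. Setup: C3RL4 RARE reporter cells, compounds plus retinol 1 uM final, 6 hr incubation at 37 C and 5% CO2.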

The nature of experiment [9]: qHTS assay to identify small molecule antagonists of the retinoid acid receptor (RAR) signaling pathway - cell viability counter screen (AID 1159551). Further: nearly all actives have a fitted effect of over 35% in size. Further: potency means the concentration at half of the fitted maximal effect. In short, it runs like this: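 Following overnight attachment, C3RL4 reporter cells received DMSO-dissolved compounds and then retinol (1 uM final). Six hours later at 37 C, ATP content was measured by CellTiter-Glo luminescence.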

Experiment [10] is described as follows: qHTS assay to identify small molecule agonists of the AP-1 signaling pathway (AID 1159526; calls by dose curve).
For experiment [11], the target named is Retinoic acid receptor RXR-alpha (Homo sapiens) (UniProt P19793). In words: qHTS assay to identify small molecule agonists of the RXR signaling pathway (AID 1159527; calls by dose curve; further: nearly all actives have a fitted effect of over 35% in size). In short, it runs like this: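 Beta-lactamase reporter assay, agonist format. Engineered HEK 293T line, charcoal-stripped FBS at 2%, overnight (16 hr) exposure, fluorescence at 460 and 530 nm after 405 nm excitation.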
Sequence of Retinoic acid receptor RXR-alpha (Homo sapiens) (P19793 whole entry, looked up): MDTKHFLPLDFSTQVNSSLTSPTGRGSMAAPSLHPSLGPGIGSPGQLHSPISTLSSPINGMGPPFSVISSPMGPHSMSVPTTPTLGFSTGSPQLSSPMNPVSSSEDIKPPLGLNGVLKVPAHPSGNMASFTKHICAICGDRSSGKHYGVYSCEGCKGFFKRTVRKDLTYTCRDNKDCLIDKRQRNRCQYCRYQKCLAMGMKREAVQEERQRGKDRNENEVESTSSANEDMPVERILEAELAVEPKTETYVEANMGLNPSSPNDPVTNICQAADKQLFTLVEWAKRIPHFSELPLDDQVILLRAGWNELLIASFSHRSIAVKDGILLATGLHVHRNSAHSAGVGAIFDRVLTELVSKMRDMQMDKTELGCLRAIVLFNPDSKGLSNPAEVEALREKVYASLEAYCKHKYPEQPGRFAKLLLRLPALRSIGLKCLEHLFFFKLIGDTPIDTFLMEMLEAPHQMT

Experiment [12] can be described thus: qHTS assay to identify small molecule agonists of the retinoic acid receptor (RAR) signaling pathway (AID 1159553). Put shortly: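 Cell line C3RL4, RARE luciferase reporter. Treatment: compounds in DMSO, 6 hr, 37 C, 5% CO2, after overnight plating. Detection: luminescence, 30 min RT after reagent.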

Structures are written as SMILES. Results filed as inconclusive are left out. Calls of active or inactive are those of the source. Unless noted, the call rests on the fitted dose curve; in most records, active means well fitted curve in the direction sought with a large enough effect in the repeat runs; inconclusive means weak or mixed curves; inactive means no such curve, though single readings can be large; an effect the other way counts as inactive or inconclusive.

On to `On1ccccc1=S`, for which the Potency in experiment [1] was 0.61 µM (active); in experiment [3] it was 0.385 µM (active); in [4] it was 5.39 µM (active); in experiment [5], 0.303 µM (active); in [6] it was 21.7 µM (active); in experiment [7] it was 2.43 µM (active). For the same compound, in [2], the Potency entry was “inactive”.

In the case of `Oc1ccc(C2(c3ccc(O)cc3)CC3CC2C2CCCC32)cc1` (stereo not given), the Potency in experiment [1] is 23.6 µM (active); in experiment [2], 33.3 µM (active); in experiment [3] it was 52.8 µM (active); in [4] it was 52.3 µM (active); in experiment [5], 46.6 µM (active); in experiment [6], 41.9 µM (active). The figures for the Potency in experiment [7] and in experiment [8] were 16.7 µM (active) and 46.6 µM (active), respectively.

`CCC(C)Nc1ccc(NC(C)CC)cc1` (stereo not given): the Potency was 17.7 µM (active) in experiment [1]; 8.88 µM (active) in [2]; 44.5 µM (active) in experiment [3]; 31.2 µM (active) in experiment [4]; 27.8 µM (active) in [5]; 39.3 µM (active) in experiment [9].

For the compound `COc1cc(-c2nc(NC(=O)c3cc4cc(C)cc(C)c4n3CC(=O)O)sc2CCC2CCCCC2)c(OC)cc1Cl`, the Potency was 10 µM (active) in [1]; 10 µM (active) in [2]; 10 µM (active) in experiment [3]; 39.7 µM (active) in [4]; 19.9 µM (active) in [5]; 28.3 µM (active) in experiment [6]. Moreover, in [7], the Potency is 20.1 µM (active).

`CCCCCCCCCCCCCCCC[N+](C)(C)CCN(Cc1ccc(OC)cc1)c1ncccn1`: the Potency in [2] was 19 µM (active); in [3], 23.9 µM (active); in [4], 29.8 µM (active); in experiment [5] it was 33.5 µM (active); in [6], 21.3 µM (active); in [7] it was 5.35 µM (active). Also, the Potency in experiment [9] is 29.8 µM (active).

Consider `CCCCCCCCS(=O)C(C)Cc1ccc2c(c1)OCO2` (stereo not given), for which the Potency in experiment [1] is 50 µM (active); in experiment [2], 44.5 µM (active). The Potency entry in [3], in experiment [4], in [5], in experiment [6] and in [9] was “inactive” each time.

On to `COC(=O)c1cc(Cl)ccc1OC`, for which the Potency result in experiment [1], in experiment [2], in experiment [3], in [4], in experiment [5] and in experiment [10] was “inactive” in each case. For the same compound, the Potency entry in [11], in [7] and in [9] was “inactive” each time.

On to `N=C1C=CC(=C(c2ccc(N)cc2)c2ccc(N)cc2)C=C1`, for which the Potency result in [3], in experiment [7] and in [12] was “inactive” throughout. For the same compound, the Potency was 13.7 µM (active) in experiment [4], 15.4 µM (active) in experiment [5], 19.3 µM (active) in experiment [9] and 13.7 µM (active) in [8].

As for `CC1=C(C(=O)OC(C)C)C(c2cccc([N+](=O)[O-])c2)C(C(=O)OC2CN(C(c3ccccc3)c3ccccc3)C2)=C(N)N1` (stereo not given), the Potency was 16.9 µM (active) in experiment [2]; 10.7 µM (active) in [3]; 26.6 µM (active) in [4]; 21.1 µM (active) in experiment [5]; 15.1 µM (active) in experiment [6]; 13.4 µM (active) in [7]. Further, the Potency in experiment [8] is 23.7 µM (active).

`CN(C)C(=O)C1(N2CCCCC2)CCN(CC[C@@]2(c3ccc(Cl)c(Cl)c3)CN(C(=O)c3ccccc3)CCO2)CC1`: the Potency was 20.4 µM (active) in [1]; 22.9 µM (active) in experiment [2]; 51.3 µM (active) in experiment [3]; 50.9 µM (active) in experiment [4]; 32.1 µM (active) in experiment [5]; 16.2 µM (active) in [7]. Also, the Potency in [8] is 28.6 µM (active).

In the case of `CCCCCCCCCCCCCCCCCC[N+](C)(C)Cc1ccccc1`, the Potency was 13.9 µM (active) in [1]; 7.84 µM (active) in experiment [2]; 22.1 µM (active) in experiment [3]; 27.6 µM (active) in experiment [4]; 15.5 µM (active) in experiment [5]; 4.95 µM (active) in experiment [7]. For the same compound, the figures for the Potency in experiment [9] and in experiment [8] were 61.7 µM (active) and 24.6 µM (active), respectively.
